# Data taken from PubChem BioAssay (NCATS).
# Records with an inconclusive call do not appear. A number with no mark means an inactive call. Active and inactive are the calls of the source. Calls follow the shape of the dose curve; as a rule, active = well fitted inhibition curve with a large enough effect; inconclusive = small, poorly fitted or top-dose-only effect; inactive = no such curve, though single readings can be large or run the other way.
# Experiment: Primary qHTS for inhibitors of nuclear receptor binding SET domain protein 2 (NSD2) in an RCH-ACV wild type WT cells (2C) (AID 1645877); also: nearly all actives have a fitted effect of over 70% in size
# Conditions: RCH-ACV (leukaemia line) NSD2 WT (2C) viability, CellTiter-Glo, 72 h; series mostly up to 44.9 µM; activity change, negative = cell killing: at the top concentration
# % is scaled to controls: 0 for no effect and ±100 for the full control effect; potency is read from the fitted curve at half-maximal effect.
SMILES,Potency,outcome,"activity change, negative = cell killing"
NC(=O)C1(N2CCCCC2)CCN(CCCN2c3ccccc3CCc3ccc(Cl)cc32)CC1,8.41 µM (active),–,–
Cc1ccc2ccc(Cl)cc2n1,–,inactive,–
Cc1cc2nc3ccc(=[N+](C)C)cc-3sc2cc1N,1.06 µM (active),–,–
CC(C)C(=O)OCc1cccc(OC(=O)[C@@H]2N3C(=O)[C@@H](NC(=O)Cc4ccccc4)[C@H]3SC2(C)C)c1,–,–,-27.6%
CC(=O)O[C@H]1CC[C@@]2(C)C(=CC[C@@H]3[C@@H]2CC[C@]2(C)C(C(C)=O)=CC[C@@H]32)C1,–,–,0.761%
Cc1coc2ccccc2c1=O,–,inactive,–
CN1CC[C@H](c2c(O)cc(O)c3c(=O)cc(-c4ccccc4Cl)oc23)[C@H](O)C1,0.0106 µM (active),–,–
CC(C)=CCC/C(C)=C/CC/C(C)=C/CCC(=O)OC/C=C(\C)CCC=C(C)C,–,inactive,–
Cc1nc(N)nc(N)c1-c1ccc(Cl)c(Cl)c1,0.299 µM (active),–,–
CCCCCCCCCCCC[N+](C)(C)Cc1ccccc1,0.473 µM (active),–,–
C/C(=N\O)[C@@H](C)NCC(C)(C)CN[C@H](C)/C(C)=N/O,–,–,-25.5%
CN1C(CSCC(F)(F)F)Nc2cc(Cl)c(S(N)(=O)=O)cc2S1(=O)=O (stereo not given),–,–,-16.1%
CCCOc1ccc2c(c1)CC[C@@H]1[C@@H]2CC[C@]2(C)C(OC)CC[C@@H]12 (stereo not given in full),–,inactive,–
Cc1cccc(C)c1NC(=O)c1ccc(N)cc1,–,–,-5.01%
Cc1cnc(NS(=O)(=O)c2ccc(N)cc2)nc1,–,–,-1.33%
O=P(O)(O)OCC(O)CO (stereo not given),–,–,-5.51%
CCOC(=O)C(O)c1ccccc1 (stereo not given),–,inactive,–
CC(=O)c1cc2ccccc2s1,–,–,-9.23%
O=C(Oc1ccccc1)c1ccccc1O,–,inactive,–
Cc1ccc(C(C)OC(=O)C2(C)CCC(C(=O)O)C2(C)C)cc1 (stereo not given),–,–,4.48%

SMILES,Potency,outcome,"activity change, negative = cell killing"
O=C(O)c1cn(C2CC2)c2cc(Cl)c(F)cc2c1=O,–,inactive,–
CC(C)CCCC(C)NCCC(C)C (stereo not given),–,–,-4.87%
Cc1sccc1Br,–,–,7.81%
O=C1Nc2cc(Cl)ccc2Oc2ccccc21,–,–,-9.61%
Cc1ncc([N+](=O)[O-])n1C,–,inactive,–
C[C@H](CN1CCCC1)C(=O)c1ccc(C(F)(F)F)cc1,6.68 µM (active),–,–
COc1cc2c(cc1OC)CN(C(=O)[C@H](C)N[C@@H](CCc1ccccc1)C(=O)O)[C@H](C(=O)O)C2,–,–,-2.2%
CC(=O)Nc1ccn(C2COC(COC(=O)c3ccccc3)O2)c(=O)n1 (stereo not given),5.31 µM (active),–,–
CCCC(=O)Nc1ccc(O)c(C(C)=O)c1,–,–,-22.4%
Nc1c2ccccc2nc2ccccc12,4.22 µM (active),–,–
CCCC(=O)OCOC(=O)C1=C(C)NC(C)=C(C(=O)OC)C1c1cccc(Cl)c1Cl (stereo not given),–,–,-15.4%
CN1[C@@H]2CC[C@H]1CC(NC(=O)n1c(=O)[nH]c3ccccc31)C2 (stereo not given in full),–,inactive,–
CC(COc1ccccc1)NN (stereo not given),–,–,1.63%
CC(=O)c1ccc(O)c(C(N)=O)c1,–,inactive,–
CCN(CC)C(=O)C1CN2CCc3cc(OC)c(OC)cc3C2CC1OC(C)=O (stereo not given),–,inactive,–
CCOc1c(N2CCOCC2)cnn(C)c1=O,–,–,-1.79%
CN1CCC(Nc2ncc3ncnc(Nc4ccc(F)c(Cl)c4)c3n2)CC1,11.9 µM (active),–,–
CCOc1ccc(NS(=O)(=O)c2ccc(N)cc2)nn1,–,–,-0.165%
Brc1ccccc1-c1ccccc1,–,–,7.32% [at 91.9 µM]
O=[N+]([O-])c1cncn1CCN1CCOCC1,inactive,–,–
